# Data from the supplement of paper PMC8728848.
# The entries come from a sample that favours the strongest signals as a whole.
# B1: Gal 12 (Homo sapiens), Q96DT0 (protein)
# chain: MSQPSGGRAPGTRIYSWSCPTVMSPGEKLDPIPDSFILQPPVFHPVVPYVTTIFGGLHAGKMVMLQGVVPLDAHRFQVDFQCGCSLCPRPDIAFHFNPRFHTTKPHVICNTLHGGRWQREARWPHLALRRGSSFLILFLFGNEEVKVSVNGQHFLHFRYRLPLSHVDTLGIFGDILVEAVGFLNINPFVEGSREYPAGHPFLLMSPRLEVPCSHALPQGLSPGQVIIVRGLVLQEPKHFTVSLRDQAAHAPVTLRASFADRTLAWISRWGQKKLISAPFLFYPQRFFEVLLLFQEGGLKLALNGQGLGATSMNQQALEQLRELRISGSVQLYCVHS
# Experiments:
# Assay in all cases: glycan array binding signal (z-score within array); higher = stronger binding
# Details in all cases: glycan notation: IUPAC condensed, linker removed
# [1] = biological target: Fuc(a1-2)Gal(b1-3)GlcNAc(b1-3)[Neu5Ac(a2-6)Gal(b1-4)GlcNAc(b1-6)]Gal(b1-4)Glc
# In short: (§1)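 From the Consortium for Functional Glycomics database, 3228 arrays were curated, keeping only those whose protein sequence was available. Binding is given as a within-array Z-score averaged across arrays sharing a protein sequence and across linkers. Negative Z-scores can be read as non-binding.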
# [2] = biological target: Fuc(a1-2)Gal(b1-3)[Fuc(a1-4)]GlcNAc(b1-2)Man(a1-3)[Fuc(a1-2)Gal(b1-3)[Fuc(a1-4)]GlcNAc(b1-2)Man(a1-6)]Man(b1-4)GlcNAc(b1-4)GlcNAc
# In short: as §1
# [3] = biological target: Fuc(a1-2)Gal(b1-4)[Fuc(a1-3)]GlcNAc(b1-2)[Fuc(a1-2)Gal(b1-4)[Fuc(a1-3)]GlcNAc(b1-4)]Man(a1-3)[Fuc(a1-2)Gal(b1-4)[Fuc(a1-3)]GlcNAc(b1-2)Man(a1-6)]Man(b1-4)GlcNAc(b1-4)GlcNAc
# In short: as §1
# [4] = biological target: Fuc(a1-2)Gal(b1-4)[Fuc(a1-3)]GlcNAc(b1-3)GalNAc
# In short: as §1
# [5] = biological target: Fuc(a1-2)[Gal(a1-3)]Gal(b1-3)GlcNAc(b1-2)Man(a1-3)[Fuc(a1-2)[Gal(a1-3)]Gal(b1-3)GlcNAc(b1-2)Man(a1-6)]Man(b1-4)GlcNAc(b1-4)GlcNAc
# In short: as §1
# [6] = biological target: Fuc(a1-2)[Gal(a1-3)]Gal(b1-4)GlcNAc(b1-3)GalNAc
# In short: as §1
# [7] = biological target: Fuc(a1-2)[Gal(a1-3)]Gal(b1-4)[Fuc(a1-3)]GlcNAc(b1-3)GalNAc
# In short: as §1
# [8] = biological target: Fuc(a1-2)[GalNAc(a1-3)]Gal(b1-4)GlcNAc(b1-3)GalNAc
# In short: as §1
# [9] = biological target: Fuc(a1-2)[GalNAc(a1-3)]Gal(b1-4)[Fuc(a1-3)]GlcNAc(b1-3)GalNAc
# In short: as §1
# [10] = biological target: Fuc(a1-3)[Gal(b1-4)]GlcNAc(b1-3)GalNAc
# In short: as §1
# [11] = biological target: Fuc(a1-3)[Gal(b1-4)]GlcNAc(b1-4)Gal(b1-4)[Fuc(a1-3)]GlcNAc
# In short: as §1
# Gal(a1-2)Gal = biological target: Gal(a1-2)Gal
# In short: as §1
# Gal(a1-6)Glc = biological target: Gal(a1-6)Glc
# In short: as §1
# [12] = biological target: Gal(b1-3)GlcNAc(a1-6)Gal(b1-4)GlcNAc
# In short: as §1
# [13] = biological target: Gal(b1-3)GlcNAc(b1-2)Man(a1-3)[Gal(b1-3)GlcNAc(b1-2)Man(a1-6)]Man(b1-4)GlcNAc(b1-4)GlcNAc
# In short: as §1
# [14] = biological target: Gal(b1-3)GlcNAc(b1-3)Gal(b1-4)Glc
# In short: as §1
# [15] = biological target: Gal(b1-3)GlcNAc(b1-3)Gal(b1-4)GlcNAc(b1-2)Man(a1-3)[Gal(b1-3)GlcNAc(b1-3)Gal(b1-4)GlcNAc(b1-2)Man(a1-6)]Man(b1-4)GlcNAc(b1-4)GlcNAc
# In short: as §1
# [16] = biological target: Gal(b1-3)GlcNAc(b1-6)GalNAc
# In short: as §1
# [17] = biological target: Gal(b1-4)GlcNAc(b1-2)[Gal(b1-4)GlcNAc(b1-6)]Man(a1-6)[Gal(b1-4)GlcNAc(b1-2)Man(a1-3)]Man(b1-4)GlcNAc(b1-4)[Fuc(a1-6)]GlcNAc
# In short: as §1
# [18] = biological target: Gal(b1-4)GlcNAc(b1-3)Gal(b1-4)GlcNAc(b1-3)Gal(b1-4)GlcNAc
# In short: as §1
# [19] = biological target: Gal(b1-4)GlcNAc(b1-3)Gal(b1-4)GlcNAc(b1-3)Gal(b1-4)GlcNAc(b1-2)[Gal(b1-4)GlcNAc(b1-3)Gal(b1-4)GlcNAc(b1-3)Gal(b1-4)GlcNAc(b1-6)]Man(a1-6)[Gal(b1-4)GlcNAc(b1-3)Gal(b1-4)GlcNAc(b1-3)Gal(b1-4)GlcNAc(b1-2)Man(a1-3)]Man(b1-4)GlcNAc(b1-4)[Fuc(a1-6)]GlcNAc
# In short: as §1
# [20] = biological target: Gal(b1-4)GlcNAc(b1-3)Gal(b1-4)GlcNAc(b1-3)Gal(b1-4)GlcNAc(b1-3)Gal(b1-4)GlcNAc(b1-2)Man(a1-3)[Gal(b1-4)GlcNAc(b1-3)Gal(b1-4)GlcNAc(b1-3)Gal(b1-4)GlcNAc(b1-3)Gal(b1-4)GlcNAc(b1-2)Man(a1-6)]Man(b1-4)GlcNAc(b1-4)GlcNAc
# In short: as §1
# [21] = biological target: Gal(b1-4)GlcNAc(b1-3)Gal(b1-4)GlcNAc(b1-3)[Gal(b1-4)GlcNAc(b1-3)Gal(b1-4)GlcNAc(b1-6)]GalNAc
# In short: as §1
# [22] = biological target: Gal(b1-4)GlcNAc(b1-3)[Gal(b1-4)GlcNAc(b1-6)]Gal(b1-4)GlcNAc
# In short: as §1
# [23] = biological target: Gal(b1-4)GlcNAc(b1-6)GalNAc
# In short: as §1
# [24] = biological target: Gal(b1-4)GlcNAc(b1-6)[Gal(b1-4)GlcNAc(b1-3)]GalNAc
# In short: as §1
# Gal(b1-4)GlcNAc6P = biological target: Gal(b1-4)GlcNAc6P
# In short: as §1
# Gal3S(b1-4)Glc = biological target: Gal3S(b1-4)Glc
# In short: as §1
# [25] = biological target: Gal3S(b1-4)[Fuc(a1-3)]Glc6S
# In short: as §1
# [26] = biological target: Gal3S(b1-4)[Fuc(a1-3)]GlcNAc
# In short: as §1
# Gal3S4S(b1-4)GlcNAc = biological target: Gal3S4S(b1-4)GlcNAc
# In short: as §1
# GalNAc4S6S(b1-4)GlcNAc = biological target: GalNAc4S6S(b1-4)GlcNAc
# In short: as §1
# [27] = biological target: GlcNAc(b1-2)Man(a1-3)[GlcNAc(b1-4)][GlcNAc(b1-2)Man(a1-6)]Man(b1-4)GlcNAc(b1-4)GlcNAc
# In short: as §1
# [28] = biological target: GlcNAc(b1-2)[GlcNAc(b1-6)]Man(a1-6)[GlcNAc(b1-2)Man(a1-3)][GlcNAc(b1-4)]Man(b1-4)GlcNAc(b1-4)GlcNAc
# In short: as §1
# [29] = biological target: GlcNAc(b1-3)Gal(b1-4)GlcNAc
# In short: as §1
# [30] = biological target: GlcNAc(b1-3)Gal(b1-4)GlcNAc(b1-3)Gal(b1-4)GlcNAc(b1-2)[GlcNAc(b1-3)Gal(b1-4)GlcNAc(b1-3)Gal(b1-4)GlcNAc(b1-6)]Man(a1-6)[GlcNAc(b1-3)Gal(b1-4)GlcNAc(b1-3)Gal(b1-4)GlcNAc(b1-2)Man(a1-3)]Man(b1-4)GlcNAc(b1-4)[Fuc(a1-6)]GlcNAc
# In short: as §1
# [31] = biological target: GlcNAc(b1-3)[GlcNAc(b1-6)]Gal(b1-4)GlcNAc
# In short: as §1
# [32] = biological target: GlcNAc(b1-4)GlcNAc(b1-4)GlcNAc(b1-4)GlcNAc(b1-4)GlcNAc
# In short: as §1
# Kdn(a2-3)Gal(b1-3)GalNAc = biological target: Kdn(a2-3)Gal(b1-3)GalNAc
# In short: as §1
# [33] = biological target: Man(a1-3)[Man(a1-6)]Man(b1-4)GlcNAc(b1-4)GlcNAc
# In short: as §1
# Man(a1-6)Man = biological target: Man(a1-6)Man
# In short: as §1
# [34] = biological target: Neu5Ac(a2-3)Gal(b1-3)GalNAc(b1-4)[Neu5Ac(a2-3)]Gal(b1-4)Glc
# In short: as §1
# [35] = biological target: Neu5Ac(a2-3)Gal(b1-3)[Fuc(a1-4)]GlcNAc(b1-3)Gal(b1-3)[Fuc(a1-4)]GlcNAc
# In short: as §1
# [36] = biological target: Neu5Ac(a2-3)Gal(b1-4)GlcNAc(b1-3)Gal
# In short: as §1
# [37] = biological target: Neu5Ac(a2-3)Gal(b1-4)GlcNAc(b1-3)Gal(b1-4)GlcNAc(b1-6)[Gal(b1-3)]GalNAc
# In short: as §1
# [38] = biological target: Neu5Ac(a2-3)Gal(b1-4)[Fuc(a1-3)]GlcNAc(b1-3)GalNAc
# In short: as §1
# [39] = biological target: Neu5Ac(a2-3)[GalNAc(b1-4)]Gal(b1-4)GlcNAc(b1-3)GalNAc
# In short: as §1
# [40] = biological target: Neu5Ac(a2-6)Gal(b1-4)GlcNAc(b1-2)[Neu5Ac(a2-6)Gal(b1-4)GlcNAc(b1-4)]Man(a1-3)[GlcNAc(b1-4)][Neu5Ac(a2-6)Gal(b1-4)GlcNAc(b1-4)Man(a1-6)]Man(b1-4)GlcNAc(b1-4)GlcNAc
# In short: as §1
# [41] = biological target: Neu5Ac(a2-8)Neu5Ac(a2-3)Gal(b1-3)GalNAc(b1-4)[Neu5Ac(a2-3)]Gal(b1-4)Glc
# In short: as §1
binder,measurement,setting,value
B1,glycan array binding signal (z-score),[1],-0.876
same,glycan array binding signal (z-score),[2],6.26
same,glycan array binding signal (z-score),[3],3.71
same,glycan array binding signal (z-score),[4],5.15
same,glycan array binding signal (z-score),[5],-0.674
same,glycan array binding signal (z-score),[6],-0.63
same,glycan array binding signal (z-score),[7],4.56
same,glycan array binding signal (z-score),[8],0.193
same,glycan array binding signal (z-score),[9],2.65
same,glycan array binding signal (z-score),[10],2.44
same,glycan array binding signal (z-score),[11],-0.147
same,glycan array binding signal (z-score),Gal(a1-2)Gal,-0.863
same,glycan array binding signal (z-score),Gal(a1-6)Glc,-0.527
same,glycan array binding signal (z-score),[12],-0.349
same,glycan array binding signal (z-score),[13],0.94
same,glycan array binding signal (z-score),[14],-0.471
same,glycan array binding signal (z-score),[15],-0.574
same,glycan array binding signal (z-score),[16],-0.771
same,glycan array binding signal (z-score),[17],1.75
same,glycan array binding signal (z-score),[18],-0.453
same,glycan array binding signal (z-score),[19],3.44
same,glycan array binding signal (z-score),[20],2.32
same,glycan array binding signal (z-score),[21],-0.119
same,glycan array binding signal (z-score),[22],0.824
same,glycan array binding signal (z-score),[23],0.417
same,glycan array binding signal (z-score),[24],0.954
same,glycan array binding signal (z-score),Gal(b1-4)GlcNAc6P,0.272
same,glycan array binding signal (z-score),Gal3S(b1-4)Glc,0.451
same,glycan array binding signal (z-score),[25],3.19
same,glycan array binding signal (z-score),[26],2.76
same,glycan array binding signal (z-score),Gal3S4S(b1-4)GlcNAc,0.103
same,glycan array binding signal (z-score),GalNAc4S6S(b1-4)GlcNAc,-0.099
same,glycan array binding signal (z-score),[27],0.085
same,glycan array binding signal (z-score),[28],-0.54
same,glycan array binding signal (z-score),[29],-0.475
same,glycan array binding signal (z-score),[30],0.115
same,glycan array binding signal (z-score),[31],-0.57
same,glycan array binding signal (z-score),[32],-0.139
same,glycan array binding signal (z-score),Kdn(a2-3)Gal(b1-3)GalNAc,0.39
same,glycan array binding signal (z-score),[33],-0.172
same,glycan array binding signal (z-score),Man(a1-6)Man,-0.442
same,glycan array binding signal (z-score),[34],0.416
same,glycan array binding signal (z-score),[35],-0.082
same,glycan array binding signal (z-score),[36],-0.004
same,glycan array binding signal (z-score),[37],-0.81
same,glycan array binding signal (z-score),[38],2.37
same,glycan array binding signal (z-score),[39],-0.063
same,glycan array binding signal (z-score),[40],0.922
same,glycan array binding signal (z-score),[41],-0.299
